In PubChem BioAssay (NCI):
The panel holds about 79,000 compounds, 15% with a hit somewhere; the sample as a whole holds those more often. A number with no mark means an inactive call. Calls of active or inactive are those of the source. No stated cut-off is given here; in the data, active means growth inhibition above about 70%; inactive means the rest. Where a SMILES comes first, the peptide text is derived from it.

How the values were obtained:
[1] = NCI Yeast Anticancer Drug Screen. Data for the rad50 strain (AID 155);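 further: 0% = growth of vehicle-only cultures of the same strain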; conditions: S. cerevisiae rad50 strain growth inhibition; at 50.0 µM; active compounds read high
In short: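 Readout: growth inhibition relative to vehicle-treated cultures. Compound exposure was carried out in a genetically defined yeast strain deficient in DNA damage repair.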

[2] = NCI Yeast Anticancer Drug Screen. Data for the mec2-1 strain (AID 157); conditions: S. cerevisiae mec2-1 strain, at 50.0 µM, active compounds read high
In short: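 Yeast mec2-1 mutant treated with compound. Readout: growth inhibition vs vehicle controls.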

[3] = NCI Yeast Anticancer Drug Screen. Data for the sgs1 mgt1 strain (AID 161);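 further: 0% = growth of cultures given vehicle only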; conditions: S. cerevisiae sgs1 mgt1 strain, at 50.0 µM, active compounds read high
In short: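 Inhibition of yeast growth, normalised to vehicle-treated controls, is reported for a strain bearing genetic alterations in DNA damage repair.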

[4] = NCI Yeast Anticancer Drug Screen. Data for the cln2 rad14 strain (AID 165);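 further: 0% = growth equal to vehicle treated cultures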; conditions: S. cerevisiae cln2 rad14 strain, at 50.0 µM, active compounds read high
In short: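 cln2 rad14 yeast strain; compound exposure; growth inhibition read vs vehicle controls.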

[5] = NCI Yeast Anticancer Drug Screen. Data for the bub3 strain (AID 167); conditions: S. cerevisiae bub3 mutant strain, at 50.0 µM, active compounds read high
In short: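 Readout: yeast growth inhibition, expressed relative to vehicle-only wells. The test organism is a mutant strain from a panel with lesions in DNA repair or checkpoint genes.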

[6] = NCI Yeast Anticancer Drug Screen. Data for the mlh1 rad18 strain (AID 175); conditions: S. cerevisiae mlh1 rad18 strain growth inhibition; at 50.0 µM; active compounds read high
In short: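 Yeast w/ defined DNA-repair lesions; compound exposure; growth vs vehicle controls → % inhibition.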

Structure (SMILES)	growth inhibition [1] [%]	growth inhibition [2] [%]	growth inhibition [3]	growth inhibition [4] [%]	growth inhibition [5]	growth inhibition [6] [%]
c1ccc(-c2cccc(-c3ccccc3)n2)cc1	20.5	33.9	-1.4%	-10.8	-24.3%	28.7
C[Si](C)(CCCNCCN)O[Si](C)(C)CCCNCCN	-7.3	-24.1	5.65%	-2.1	9.2%	9.95
NC1CSc2ccccc2NC1=O (stereo unspecified)	20.5	31.9	7.8%	9.8	22.8%	33
C(=N\N=C\c1ccccc1)/c1ccccc1	14.7	4.65	3.5%	-52.5	-1.15%	16.6
O=C(C1CC=CCC1C(=O)N1CCCCC1)N1CCCCC1 (stereo unspecified)	11.1	-8.65	-6.2%	-3.7	9.1%	-16.9
O=P(c1ccccc1)(c1ccccc1)N1CC1c1ccccc1 (stereo unspecified)	8.95	12.9	3.2%	-3.45	4.6%	10.1
Nc1nc(Cl)nc2c1ncn2C1CCC(CO)O1 (stereo unspecified)	-21.2	1.35	-7.9%	5.5	4.15%	16.1
Cc1ccc(S(=O)(=O)OCC2C(COS(=O)(=O)c3ccc(C)cc3)C3CCC2C2C3C3C2C2(C)C(=O)C3(C)C(c3ccccc3)=C2c2ccccc2)cc1 (stereo unspecified)	0.35	-5.2	4.2%	-5.7	-5.5%	12.3
Nc1nc2c(c(-c3cccc(Cl)c3)n1)COC/C2=C\c1cccc(Cl)c1	26.3	20.8	25.2%	20.2	25.4%	24
C=CCCCCCCCCCOC=O	-12.1	-5.2	1.25%	-19.8	34.3%	3.2
O=C(Nc1ccc(NC(=O)Nc2ccc(C3=NCCN3)cc2)cc1)Nc1ccc(C2=NCCN2)cc1	-7.7	7.15	7.65%	-1.7	-21.1%	-19.6
O=C(O)C1CC(Cl)C(O)C(Cl)C1 (stereo unspecified)	-6.9	8.4	8.95%	-56.3	-6.65%	9
Cc1cc(N=[N+]=[N-])c2ccc(Cl)cc2n1	-8.15	1.05	-5.55%	-47	8.55%	33.1
CC(C(=O)O)C(NC(=O)c1ccccc1)C(=O)O (stereo unspecified)	11.5	5.35	0.2%	16	4.4%	13.4
ClC1=Cc2cccc3cccc1c23	1.55	6.15	0.2%	2.5	12.4%	3.8
CC(=O)OC1OC(COC(=O)c2ccccc2)C(OC(=O)c2ccccc2)C1OC(=O)c1ccccc1 (stereo unspecified)	-60.6	-12.8	-13.2%	-33.9	-0.65%	2.95
CCCC(C(C)=O)C(C)=O	-7.8	-0.65	-4.85%	0.3	6%	-4.25
O=C(O)c1cc(=O)[nH]c(=O)[nH]1.[Cu+2]	-15.8	8.7	-18.4%	-35.3	-30.4%	-16.2

Structure (SMILES)	growth inhibition [1] [%]	growth inhibition [2] [%]	growth inhibition [3]	growth inhibition [4] [%]	growth inhibition [5]	growth inhibition [6] [%]
C=C1[C@H](OCC(C)C)[C@@H](OC(=O)C(C)CC)[C@@H](O)C(C)(C)/C=C/[C@H](C)C(=O)[C@@]2(O)C[C@H](C)[C@H](O)[C@@H]2[C@H]1OC(=O)C(C)CC (stereo partly specified)	47	46.6	75.2% (active)	69.3	73.7% (active)	58.1
COC(=O)C1CCc2c(OC)ccc(OC)c2C1=O (stereo unspecified)	-2.75	-4.7	-3.65%	20.5	-2.45%	-7.95
NC(C(=O)O)C(SCc1ccccc1)c1cccc(O)c1 (stereo unspecified)	-3.2	14.3	18.7%	-26.4	-1.3%	-0.7
[Cl][Pt+2][Cl].[NH-]c1cccc(C(F)(F)F)c1.[NH-]c1cccc(C(F)(F)F)c1	2.1	12.2	-6.35%	7.05	-22.8%	-11.9
CC(=O)Oc1cc(OC(C)=O)c2c(c1C)CC[C@@H]1[C@@H]2CC[C@]2(C)[C@@H](OC(C)=O)CC[C@@H]12	18.1	10.1	-0.25%	-17	-5.3%	34.3
COC1CC(NC(C)=O)C(OC(=O)c2ccccc2)C(CBr)O1 (stereo unspecified)	17.6	1.4	2.45%	15.2	-1.8%	19.6
Cc1ccc(-n2ncc3c(N)ncnc32)cc1	10.2	12.4	2.6%	-19	-7.8%	-14.2
Cc1ccccc1N=Cc1ccc(N(CCC#N)S(=O)(=O)c2ccccc2)cc1	11.7	-8.3	19.9%	18.7	0.95%	15
COc1ccc(CC2CC(Cc3ccc(OC)c(OC)c3)C(=O)O2)cc1OC (stereo unspecified)	-33.9	15.7	-23.4%	-33.2	3.95%	2.85
O=C(O)c1ccncc1C(=O)c1csc2ccccc12	7.9	14.2	27.1%	22.1	30.4%	19.3
Nc1nc(N)c2c(Cl)c(CNc3ccc(C(=O)NC(CC(=O)O)CC(=O)O)cc3)ccc2n1	19	9.65	22.2%	-1.35	-4.05%	14.4
CCc1cccc(C)c1NC(=O)C(=O)Cc1nc2ccccc2s1	0.75	-7.6	-9.8%	-2.15	-58%	-6.15
CC(C)OC(=O)NC1CCC2CCCCC2C1 (stereo unspecified)	2.7	11.5	-8.3%	-19.9	15.7%	-4.75
O=c1cc(Cl)ncn1C1OC(CO)C(O)C1O (stereo unspecified)	-17	-21.1	-27.6%	-14.3	-27.6%	-25.3
COCCCNC1=C(C#N)C(=O)NC2(CCCC2)S1	-35.6	-35.5	-18.5%	-2.65	-30.8%	-17.2
COC(=O)C(NC(=O)C(NC(=O)C(N)C(C)C)C(C)C)C(C)C (stereo not drawn) (H-Val-Val-Val-OMe; configuration not given here)	5.3	20.6	5.4%	-11.7	-3.4%	-9.5
Nc1ncnc(N)c1NC(=O)c1cccc(-c2ccccc2)c1	2.85	41.1	23.9%	0.8	34.9%	-21.1
Cc1ccc(N(CN2C(=O)CCC2=O)CS(=O)(=O)c2ccc(Cl)cc2)cc1	10.4	3.5	-0.45%	14.7	-3.4%	-19.6
